# Screens from PubChem BioAssay.
# nsP2pro primary – CHIKV nsP2 protease inhibition, primary qHTS; Q8JUX6; hit rate 1.1% among 31,000; Potency, µM (series often up to 24.9 µM), for the others: top-dose activity change, negative = inhibition, hits mostly inhibitors; FRET peptide cleavage, nsP2pro, fluorescence 1 h; also: nearly all actives have a fitted effect of over 60% in size
#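 FRET cleavage of 2.5 uM peptide 2 by 150 nM CHIKV protease domain at pH 8.0 (Tris, Tween 20). Compounds at 7 concentrations (up to 25 uM) preincubated 15 min. Fluorescence read after 1 h at room temperature.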
# nsP2 cell sec – inhibits CHIKV nsP2 protease in cells. shares compounds with nsP2pro primary. hit rate 10% among 450. Potency, µM (top dose mostly 51.1 µM), inactives show at the highest dose activity change, negative = inhibition, actives largely listed as inhibitors. cell-based CHIKV nsP2 protease reporter assay; also: nearly all actives have a fitted effect of over 70% in size
# CHIKV NSP2 FL – inhibits full-length CHIKV NSP2 enzyme | shares compounds with nsP2pro primary | Full-length CHIKV NSP2 protease enzymatic counterscreen | Potency, µM (top dose mostly 50.7 µM), for the others: at the highest dose activity change, negative = inhibition, actives largely listed as inhibitors | hit rate 39% among 410 | AID 1964101; also: nearly all actives have a fitted effect of over 65% in size
# Furin counterscr – selectivity counter-screen for CHIKV nsP2 protease inhibitors: human furin; shares compounds with nsP2pro primary; Recombinant human furin enzymatic counterscreen, fluorogenic substrate; Potency, µM (titrated, usually from 50.6 µM), without a hit: top-dose activity change, negative = inhibition, usual class: inhibitors; hit rate 6% among 410; AID 1964102
# nsP2 NS23 pep – selectivity test for CHIKV nsP2 protease inhibitors: endogenous NS2/3 peptide; Purified CHIKV nsP2 protease, endogenous NS2/3 peptide cleavage; hit rate 34% among 410; Potency, µM (highest dose often 51 µM), inactives show at the highest dose activity change, negative = inhibition, hits mostly inhibitors; AID 1964103; shares compounds with nsP2pro primary; also: nearly all actives have a fitted effect of over 55% in size
# Papain counter – selectivity counter-screen for CHIKV nsP2 protease inhibitors: papain; hit rate 5% among 410; shares compounds with nsP2pro primary; Potency, µM (highest dose often 51 µM), for the others: at the top dose activity change, negative = inhibition, hits mostly inhibitors; purified papain protease activity, enzymatic inhibition; AID 1964104
# nsP2pro confirm – confirmation of CHIKV nsP2 protease inhibitors; shares compounds with nsP2pro primary; CHIKV nsP2 protease enzymatic activity, qHTS; Potency, µM (series often up to 25.5 µM), for inactives: top-dose activity change, negative = inhibition, most hits filed as inhibitors; hit rate 43% among 410; AID 1964105; also: nearly all actives have a fitted effect of over 75% in size
# HCV NS3 counter – inhibits HCV NS3/4A protease in an nsP2pro selectivity counterscreen | shares compounds with nsP2pro primary | HCV NS3/4A protease biochemical counterscreen | Potency, µM (doses to about 50.9 µM), usual class: inhibitors | hit rate 20% among 410 | AID 1964106; also: nearly all actives have a fitted effect of over 55% in size
# * marks the source's active call; other numbers are inactive results; i = inactive; u = inconclusive; [ ] = remark or other dose. The sample as a whole holds a higher share of hits than the screen did. Calls follow the shape of the full dose curve. % is scaled to controls: 0 for no effect and ±100 for the full control effect; potency is read from the fitted curve at half-maximal effect.
SMILES,nsP2pro primary,others
CCCCCCCCc1ccc(CCC(N)(CO)CO)cc1,308%,
COC1CC(=O)CCC(C)OC(=O)CC1O (stereo not drawn),-26%,
CCCc1nc(C(=O)N2CC[C@H](CO)[C@H](O)C2)cs1,-2%,
CN(C)c1cnc2c(O)ccc([S+](=O)([O-])Nc3ccccc3F)c2c1,i,
Fc1ccccc1N1CCN(c2ncc3c(n2)CCN(Cc2ccc(Br)s2)C3)CC1,2%,
CCCCCCCCCC(=O)O,-16%,
NC(=O)c1c(NC(=O)c2ccncn2)sc2c1CCCC2,4%,
CC(C)CC(=O)N1[C@@H](c2ccco2)[C@@H](CO)C[C@]12CCCCN(CCO)C2=O,u,nsP2 cell sec=-2%
Cc1ccc(CNC(=O)c2nc(SCc3ccccc3F)ncc2Cl)cc1,11µM*,nsP2 cell sec=45%;CHIKV NSP2 FL=-3%;Furin counterscr=-2%;nsP2 NS23 pep=8%;Papain counter=-3%;nsP2pro confirm=7%;HCV NS3 counter=i
O=C(NCC(=O)N1CCCC1)Nc1ccc2ccccc2c1,u,nsP2 cell sec=-3%;CHIKV NSP2 FL=u;Furin counterscr=-5%;nsP2 NS23 pep=-25%;Papain counter=-1%;nsP2pro confirm=-14%;HCV NS3 counter=i
CCOC(=O)Cn1cccc1-c1nc(-c2ccc(OC)cc2)c(-c2ccc(OC)cc2)s1,6.2µM*,nsP2 cell sec=-5%;CHIKV NSP2 FL=u;Furin counterscr=-10%;nsP2 NS23 pep=-3%;Papain counter=7%;nsP2pro confirm=10%;HCV NS3 counter=i
OC(c1ccccc1)(c1ccccc1)C12CC[N+](CCOCc3ccccc3)(CC1)CC2,7%,
Cc1nc(N2CCC(NCCc3n[nH]c(=O)[nH]3)CC2)c2ccsc2n1,0%,
CCOC(=O)Nc1ccc(NCc2c(C)cc(C)cc2C)cc1N,u,nsP2 cell sec=u;CHIKV NSP2 FL=-2%;Furin counterscr=-9%;nsP2 NS23 pep=u;Papain counter=-15%;nsP2pro confirm=-37%;HCV NS3 counter=i
CCN(Cc1sccc1C)c1ncnc2ccc(-c3ccc4c(c3)OCO4)cc12,i,
Cc1cc(-c2nc3cc(F)ccc3s2)ccc1NC(=O)[C@@H](N)CCCCN,293%,
O=C1[C@@H]2[C@H]3CC[C@H](C3)[C@@H]2C(=O)N1C[C@@H]1CCCC[C@H]1CN1CCN(c2nsc3ccccc23)CC1,-9%,
CNC(=O)c1cc(C)nc2onc(C3CCCN([S+](=O)([O-])c4ccc(C)cc4)C3)c12 (stereo not drawn),-1%,
CC/C(C)=C/C(=O)OC1C(OC2(C)CCC3C(C4C(C)CCC42)C3(C)C)OC(C)C(O)C1O (stereo not drawn),u,nsP2 cell sec=u;CHIKV NSP2 FL=5%[17.3 µM];Furin counterscr=-17%[17.3 µM];nsP2 NS23 pep=-2%[17.2 µM];Papain counter=u;nsP2pro confirm=-10%[8.62 µM];HCV NS3 counter=i
Nc1nc2c(s1)CCN(Cc1ccc(Cl)cc1)CC2,8.8µM*,nsP2 cell sec=105%;CHIKV NSP2 FL=4%;Furin counterscr=7%;nsP2 NS23 pep=-17%;Papain counter=-12%;nsP2pro confirm=u;HCV NS3 counter=i
COc1ccccc1-c1ccc2c(n1)CN(CC(=O)N1CCCC1)C(=O)CO2,-4%[39.2 µM],
CCCS(=O)(=O)Nc1ccc(=O)n2c1[C@@H]1C[C@@H](CN(C(=O)c3ccc(F)cc3)C1)C2,-1%[39.2 µM],
CCCNC(=O)N[C@@H]1CCC[C@@H](C(=O)N(CC)CC)CC(=O)N(C)C1,5.6µM*,nsP2 cell sec=9%;CHIKV NSP2 FL=24µM*;Furin counterscr=u;nsP2 NS23 pep=17µM*;Papain counter=-3%;nsP2pro confirm=8.2µM*;HCV NS3 counter=u
NCCCCNc1ncnc2ccc(-c3ccc4c(c3)OCO4)cc12,i,
